Measured values: ChEMBL document CHEMBL4513216, “Probing the Open Global Health Chemical Diversity Library for Multistage-Active Starting Points for Next-Generation Antimalarials” (ACS Infect Dis, 2020)
Screen size: about 69,000 compounds; about 8,600 (12%) showed an effect of 50% or more. The list comes from a sample in which strong results are over-represented; it also holds similar structures and randomly drawn compounds.

test system: Plasmodium berghei; test: Screen against P. berghei liver stage (PbLuc), transformed with Luciferase, at 10uM; type: functional, HepG2; conditions: tested at 10 uM

Row | Compound | INHIBITION [%]
1 | CC(=O)N1N=C(c2ccccc2)OC1C(=O)NCC(=O)OC(C)(C)C (stereo unspecified) | 28.3
2 | O=C(c1cccc(O)n1)N1CCC(O)(CN2CCC(F)(F)CC2)C1 (stereo unspecified) | -21.6
3 | N[C@H]1CN(CCCOc2ccccc2)C[C@@H]1C1CC1 | 53.8
4 | O=C(C1CCN(c2cccnn2)C1)N1CCOCC1 (stereo unspecified) | 18.3
5 | CNc1cc2c(nn1)CCN(C(=O)c1cccc3c1OCO3)C2 | -13.3
6 | O=S(=O)(Cc1ccccc1F)NCCN1CCOCC1 | -11.9
7 | Cc1nc(C2CCCN(C(=O)c3cc(C)sc3C)C2)no1 (stereo unspecified) | 81.2
8 | CC(C(=O)N1CCCN(c2ncccc2C#N)CC1)n1cncn1 (stereo unspecified) | 11.4
9 | CCNC(=O)c1ncn2c1CN(C)S(=O)(=O)c1ccccc1-2 | -1.53
10 | COc1ccccc1NC(=O)c1[nH]nc(C(C)C)c1Br | -101
11 | O=C(NCCCN1CCOCC1)c1ccn(-c2ccc3ccccn23)n1 | 39.8
12 | CCCc1ccc(S(=O)(=O)NC(=O)CCc2cscn2)cc1 | 16.2
13 | CC(NC(=O)NCCCN(C)S(C)(=O)=O)c1cccnc1 (stereo unspecified) | -9.37
14 | Cc1n[nH]cc1CNc1ccc2c(c1)N(C(=O)OC(C)(C)C)CCC2 | 31.8
15 | Cc1cc(C)nc(Nc2cc(C)nc(C3CCN(C(C)C)C3)n2)n1 (stereo unspecified) | 11.685
16 | Cc1ccc(N[C@@H]2CN(Cc3cc(C)on3)C[C@@H]3CCCO[C@@H]32)nn1 | -24.1
17 | O=S(=O)(CCCNCCn1cccn1)c1ccccc1 | -42.8
18 | COCCSCC(=O)NCc1ccnc(N(C)C)c1 | 46.4
19 | CCCNC(=O)Nc1ccc2c(c1)N(S(=O)(=O)CC)CC2 | 36.3

Row | Compound | INHIBITION [%]
20 | CN(C)C(=O)N1CCC2(CC1)NC(=O)c1ccccc12 | -13.9
21 | O=C(Nc1ccc(Cl)cn1)C1CCCN(CCc2ccncc2)C1 (stereo unspecified) | 74.4
22 | CC1CCCN1Cc1cccc(C(=O)Nc2ccc3c(c2)CCC3=O)c1 (stereo unspecified) | 58.6
23 | Cc1ccc2c(c1)OC(C)CN2C(=O)Cc1ccc(C)nc1 (stereo unspecified) | 59.1
24 | O=C1CCCN1CCCC(=O)N1CCCC(Cc2cccnc2)C1 (stereo unspecified) | 41.2
25 | c1cnn(CC2CCCCN2Cc2nc(-c3ccsc3)no2)c1 (stereo unspecified) | 0.914
26 | Cc1cc(C(=O)NCc2ccccn2)no1 | -1.88
27 | Cc1cc(NCc2cc3n(n2)CCCN(C(=O)C2CCC2)C3)nc(N)n1 | 80.2
28 | Cc1ccc(Cl)cc1-n1nnnc1C1(N2CCCC2)CCCCC1 | 63.9
29 | Cc1nc2c(N3CCC(O)(Cn4ccnc4)CC3)ncnc2o1 | 29.7
30 | CC(=O)N1CC[C@H]2OCC[C@@]2(C(=O)NCCc2ccccn2)C1 | 3.81
31 | O=C1NCCCCC1NCc1csc(-c2ccc(F)cc2)n1 (stereo unspecified) | -7.17
32 | CC(C)NC(=O)C1CN(Cc2ccc(F)cc2)CC12CCOCC2 (stereo unspecified) | -15.7
33 | Cn1cc(C2CCCN2C(=O)COCCc2ccccc2)cn1 (stereo unspecified) | -32
34 | Cc1[nH]nc2ncc(C(=O)N3CCN(CCC(C)C)CC3)cc12 | 23.7
35 | Cn1cc(CN2CCC3(C2)CN(Cc2ccsc2)C3)cn1 | -3.19
36 | CN1CCCC1CNC(=O)CCCOc1ccc(I)cc1 (stereo unspecified) | 18.625
37 | C[C@H]1C[C@@H]2CCN(Cc3ccccn3)C[C@H]2O1 | 15.9
38 | COc1ccc2c(c1)CN(CC(=O)NC1CCCC1)CC2 | -2.48

Row | Compound | INHIBITION [%]
39 | Cc1cc(NC(=O)c2ccc(-n3ncc(C#N)c3N)cc2)n(C)n1 | 11.2
40 | Fc1ccc(OCc2noc(CN3CCc4cncnc4C3)n2)cc1 | 50.4
41 | Cc1cc(C(F)(F)F)nn1CCCNC(=O)C1CCCO1 (stereo unspecified) | 60.4
42 | Cc1ncsc1CN1CC[C@H]2OCC[C@@]2(C(=O)N2CCOCC2)C1 | 11.4
43 | O=C(COc1ccc2c(c1)CCC2)N1CCCC1c1ccc[nH]1 (stereo unspecified) | -38.6
44 | CC(CNS(=O)(=O)c1cccc(Cl)c1)N1CCN(C)CC1 (stereo unspecified) | 46.4
45 | Cc1cc2ccccc2n1CC(=O)NC(C)C(=O)N1CCOCC1 (stereo unspecified) | -7.83
46 | CO[C@H]1CN(C(=O)c2nc(-c3ccccc3)[nH]c2C)CC[C@H]1N | 5.78
47 | O=C(NCc1nnc2n1CCC2)N1CCC2(CCCCC2)CC1 | 75.7
48 | Cc1cnccc1N1CCN(c2nccc(CCC(F)(F)F)n2)CC1 | 83.2
49 | CN(C)C(=O)CN1CCc2ncnc(C3CC3)c2CC1 | 48.4
50 | Cc1cc(CN2CC[C@H]3C[C@H](c4nc(C5CC5)cs4)O[C@@H]3C2)no1 | 74.7
51 | O=C(Cc1ccsc1)N1CCCC(c2n[nH]c3nccnc23)C1 (stereo unspecified) | 59.1
52 | O=C(NCC1OCCc2cn(CC3CCOCC3)nc21)c1ccncc1 (stereo unspecified) | 32.2
53 | O=C(NC1CCCc2nc(N3CCOCC3)ncc21)C1CCCCC1 (stereo unspecified) | 17.1
54 | CC(C)CC(C)NC1CCN(c2ccc(-c3cscn3)cc2)CC1 (stereo unspecified) | 45.2
55 | Cc1ccc(S(=O)(=O)NC(=O)CCc2cscn2)cc1Cl | 3.46
56 | CCN1Cc2c(C(=O)NCC3CC3)ncn2-c2ccccc2S1(=O)=O | 0.139
